SMILES strings stand for the structures. Where “and” joins values, the source holds several entries; their conditions need not be identical. Equal values may be shown once. Results filed as inconclusive are left out. Entries that show only a call come without a potency. A structure can be active in one record and inactive in another. Calls of active or inactive are those of the source. Calls come from the whole dose curve; as a rule, active = well fitted inhibition curve with a large enough effect in the signal ratio, with a control signal flat (not every such curve was filed as active); inconclusive = small, poorly fitted or top-dose-only effect, or effect the other way, or a change in a side signal; inactive = flat fitted curve, though single readings scatter; the % refers to the signal ratio.

Peroxisome proliferator-activated receptor gamma (Homo sapiens), sequence (P37231 whole entry, looked up): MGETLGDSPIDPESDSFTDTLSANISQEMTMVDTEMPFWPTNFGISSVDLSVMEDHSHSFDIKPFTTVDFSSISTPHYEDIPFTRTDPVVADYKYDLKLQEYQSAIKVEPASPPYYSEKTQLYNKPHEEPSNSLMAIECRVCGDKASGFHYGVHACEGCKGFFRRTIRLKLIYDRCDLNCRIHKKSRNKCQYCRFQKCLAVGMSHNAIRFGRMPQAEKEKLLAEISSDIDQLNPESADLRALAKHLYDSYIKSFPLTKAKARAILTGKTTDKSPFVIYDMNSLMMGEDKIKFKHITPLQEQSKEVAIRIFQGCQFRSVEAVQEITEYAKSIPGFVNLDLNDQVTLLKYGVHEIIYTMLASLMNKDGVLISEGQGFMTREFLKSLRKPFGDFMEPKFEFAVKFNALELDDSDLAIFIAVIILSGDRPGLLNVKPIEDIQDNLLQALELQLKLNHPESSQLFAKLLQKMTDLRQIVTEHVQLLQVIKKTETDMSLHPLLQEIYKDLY

For this assay, the target named is Peroxisome proliferator-activated receptor gamma (Homo sapiens) (UniProt P37231). The assay is described as follows: qHTS assay for small molecule antagonists of peroxisome proliferator-activated receptor gamma signaling (AID 588537). As to conditions: HEK293 PPARg-UAS-bla, beta-lactamase ratio, antagonist mode; series mostly up to 76.8 µM. The source says:
NIH Chemical Genomics Center [NCGC]
U.S. Environmental Protection Agency [EPA]
National Institutes of Environmental Health Sciences [NIEHS]
National Toxicology Program [NTP]
The Peroxisome proliferator-activated receptors (PPARs) are lipid-activated transcription factors of the nuclear receptor superfamily with three distinct subtypes namely PPAR alpha, PPAR delta (also called PPAR beta) and PPAR gamma. All these subtypes heterodimerizes with Retinoid X receptor (RXR) and these heterodimers regulate transcription of various genes. PPAR-gamma (glitazone receptor) ligands have been used in the treatment of type 2 diabetes and dyslipidaemia. It is involved in the regulation of glucose and lipid metabolism. PPAR-gamma activates certain genes like Paraoxonase 1 which is responsible for hydrolyzing organophosphates. PPAR-gamma ligands may also be therapeutically important in the treatment of coronary artery disease, obesity and cancer and atherosclerosis.
NCGC Assay Protocol Summary
Using a beta-lactamase reporter-gene under control of Peroxisome Proliferator-Activated-gamma (PPAR-gamma) response element, a cell-based assay [GeneBLAzer PPAR-gamma-UAS-bla assay developed by Invitrogen] was used to measure PPAR-gamma ligands signaling. GeneBLAzer PPAR-gamma-UAS-bla-HEK293 cells were used with assay medium containing 1% charcoal/dextran treated FBS. The assay was performed in clear bottom black Greiner 1536-well plates. Library compounds were measured for their ability to inhibit the reporter gene activity. Compounds were screened in a titration series in 1536-well format. The fluorescence intensity (405 nm excitation, 460/530 nm emission) was measured using an EnVision plate reader. Data was normalized relative to Rosiglitazone control (50 nM, 100%), and DMSO only wells (basal, 0%). Concentration-response titration points for each compound were fitted to the Hill equation yielding concentrations of half-maximal inhibition (IC50) and maximal response (efficacy) values.
qHTS protocol for PPAR-gamma beta-lactamase assay in antagonist mode
[Step] [Parameter] [Value] [Description]
1. Reagent; 5 uL; 3000 cells/well
2. Incubation; 37 C for 6-6.5 hrs
4. Controls (GW9662, PPAR-gamma antagonist); 23 nL,
5. Agonist (Stimulator); 1uL; Rosiglitazone at 50 nM (final) concentration
6. Incubation; 37 C for 16 hrs
7. Detection reagent; 1 uL of CCF4-dye
8. Incubation; RT for 2 hrs
9. Detection; Fluorescence; Envision plate reader
For orientation: qHTS replaces the single test concentration by a dilution series.
On to `C=C(C)C(=O)OCC1CO1` (stereo not given), for which the Potency entry was “inactive”. On to `CC(C)(OO)c1ccccc1`, for which the Potency entry is “inactive”. On to `Cc1ccc2ccccc2c1`, for which the Potency result is “inactive”.

`BrCCBr`: the Potency result is “inactive”.

Take `ClC1=C(Cl)C2(Cl)C3C4C=CC(C4)C3C1(Cl)C2(Cl)Cl` (stereo not given): the Potency entry is “inactive”. Next, `CNC(=O)Oc1cccc2c1OC(C)(C)O2`: “inactive”. Next, `Brc1ccccc1`: “inactive”. Then `CNC(=O)O/N=C/C(C)(C)SC`, with “inactive and 39.8 µM (active)”; and `c1ccc(N=Nc2ccccc2)cc1`, with “inactive”.

Consider `C[C@H]1CCCC(=O)CCC/C=C/c2cc(O)cc(O)c2C(=O)O1`, for which the Potency entry was “inactive”. With `O=C=NC1CCCCC1`, the Potency result was “inactive”.

As to `C[C@]12CC[C@H]3[C@@H](CCC4=CC(=O)CC[C@@]43C)[C@@H]1CC[C@@H]2O`, the Potency entry was “inactive”. Then `CCOP(=S)(OCC)SCSC(C)(C)C`, with “inactive”; and `C[N+](C)(C)Cc1ccccc1`, with “inactive”; and `Clc1nc(Cl)nc(Nc2ccccc2Cl)n1`, with “inactive”. Next, `CC(C)(C)C(=O)C(Oc1ccc(Cl)cc1)n1cncn1` (stereo not given): “inactive”; `Clc1cccc(C(Cl)(Cl)Cl)n1`: “inactive”.

On to `CNC(=O)N(C)c1nnc(C(C)(C)C)s1`, for which the Potency entry was “inactive”. Then `ClC(Cl)=C(c1ccc(Cl)cc1)c1ccc(Cl)cc1`, with “inactive”; and `Oc1ccc(Cl)cc1Cl`, with “inactive”; and `CCCCSP(=O)(SCCCC)SCCCC`, with “inactive”. Then `Nc1c(Cl)c(Cl)nc(C(=O)O)c1Cl`, with “inactive”; and `COC(=O)NC(=S)Nc1ccccc1NC(=S)NC(=O)OC`, with “inactive”. Next, `O=NN(c1ccccc1)c1ccccc1`: “inactive”. Regarding `C1CCC2CCCCC2C1` (stereo not given), the Potency entry is “inactive”.

For the molecule `CCCCOC(=O)c1ccccc1C(=O)OCCCC`, the Potency result was “inactive”.

With `Cc1ccc(O)c(C)c1`, the Potency result was “inactive”. Next, `CC(C)Nc1nc(Cl)nc(NC(C)C)n1`: “inactive”. Next, `C=CC(=C)C`: “inactive”; `CCNc1nc(Cl)nc(NC(C)C)n1`: “inactive”. Next, `CCOP(=S)(OCC)Oc1ccc([N+](=O)[O-])cc1`: “inactive”; `C=CC(=O)OCC`: “inactive”. In the case of `Cc1ccc([N+](=O)[O-])cc1C`, the Potency entry is “inactive”. Regarding `CCC[CH2][Sn]([Cl])([Cl])[Cl]`, the Potency entry is “inactive”. In the case of `C=C(Cl)Cl`, the Potency entry was “inactive”. For `CC(C)(C)OO`, the Potency entry is “inactive”. Then `CCSC(=O)Cl`, with “inactive”; and `ClC(Cl)=C(Cl)Cl`, with “inactive”; and `CC(O)CCl` (stereo not given), with “inactive”. Take `ClC1=C(Cl)C2(Cl)C3C(Cl)C=CC3C1(Cl)C2(Cl)Cl` (stereo not given): the Potency result was “inactive”.

The record behind these values is PubChem BioAssay (NCATS).
